This is an account of results in PMC8384837, “Expanding the binding specificity for RNA recognition by a PUF domain”.

What all share (test): yeast three-hybrid, YBZ-1, SC-Leu-His + 0.5 mM 3-AT, 4 days
Conditions in all cases: tags: N-Gal4 AD-HA kept; label: inside an RPR1-promoter hybrid RNA with tandem MS2 sites; ssRNA

One test has as its target PUM1 PUF domain R8-KWF (Homo sapiens, UniProt Q14671 828-1176, N1122K;Y1123W;Q1126F). Put shortly:
(§1)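 The interaction score is the log change in variant frequency from input to selection. Scores were computed in log2 with a pseudocount of 1 for absent variants, using Illumina sequencing of PCR-amplified repeat regions. The input came from four days on SC-Leu and the selection from four days on SC-Leu-His + 0.5 mM 3-AT. The cells were strain YBZ-1 (LexA–MS2 coat fusion, HIS3 reporter) co-expressing Pumilio-1 PUF domain libraries and matching RNA elements from a centromeric plasmid.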

The target in a further test is PUM1 PUF domain R8-PYF (Homo sapiens, UniProt Q14671 828-1176, N1122P;Q1126F). In short, it runs like this:
as §1

A further test has as its target PUM1 PUF domain R3-EWA (Homo sapiens, UniProt Q14671 828-1176, C935E;R936W;Q939A). Put shortly: as §1
Another test deals with PUM1 PUF domain R1-GFE (Homo sapiens, UniProt Q14671 828-1176, S863G;R864F;Q867E). In short, it runs like this: as §1
In another test the target is PUM1 PUF domain R5-VNR (Homo sapiens, UniProt Q14671 828-1176, C1007V;R1008N;Q1011R). In short, it runs like this:
as §1

A further test addresses PUM1 PUF domain R5-PHS (Homo sapiens, UniProt Q14671 828-1176, C1007P;R1008H;Q1011S). Put shortly:
as §1

Another test concerns the target PUM1 PUF domain R4-SPG (Homo sapiens, UniProt Q14671 828-1176, N971S;H972P;Q975G). In short, it runs like this:
as §1

The target in the next test is T1, PUM1 PUF domain R6-FRV (Homo sapiens, UniProt Q14671 828-1176, N1043F;Y1044R;Q1047V).
T1 sequence: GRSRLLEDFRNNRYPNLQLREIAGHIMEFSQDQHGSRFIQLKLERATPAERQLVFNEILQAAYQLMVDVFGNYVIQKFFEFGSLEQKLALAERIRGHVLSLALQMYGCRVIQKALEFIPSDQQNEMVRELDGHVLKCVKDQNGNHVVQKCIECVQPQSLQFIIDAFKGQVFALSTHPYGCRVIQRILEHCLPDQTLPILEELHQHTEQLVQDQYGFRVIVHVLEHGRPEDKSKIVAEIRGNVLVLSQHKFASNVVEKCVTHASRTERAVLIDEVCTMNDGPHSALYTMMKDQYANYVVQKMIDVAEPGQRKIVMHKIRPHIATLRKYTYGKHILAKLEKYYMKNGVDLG
Put shortly:
as §1

In another test the target is PUM1 PUF domain R5-GQC (Homo sapiens, UniProt Q14671 828-1176, C1007G;R1008Q;Q1011C). In short, it runs like this:
as §1

The target of a further test is PUM1 PUF domain R3-RTM (Homo sapiens, UniProt Q14671 828-1176, C935R;R936T;Q939M). In short, it runs like this: as §1

Chain of PUM1 PUF domain R3-EWA (Q14671 828-1176 C935E/R936W/Q939A): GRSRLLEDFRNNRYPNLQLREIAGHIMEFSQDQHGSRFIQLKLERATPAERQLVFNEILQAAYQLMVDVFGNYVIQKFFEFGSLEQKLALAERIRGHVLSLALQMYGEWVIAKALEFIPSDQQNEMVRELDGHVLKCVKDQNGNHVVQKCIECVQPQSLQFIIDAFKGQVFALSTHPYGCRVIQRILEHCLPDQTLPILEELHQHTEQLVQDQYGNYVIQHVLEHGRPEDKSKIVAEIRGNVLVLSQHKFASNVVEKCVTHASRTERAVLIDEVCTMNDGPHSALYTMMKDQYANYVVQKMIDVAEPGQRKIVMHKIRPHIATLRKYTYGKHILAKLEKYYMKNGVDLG
Chain of PUM1 PUF domain R4-SPG (Q14671 828-1176 N971S/H972P/Q975G): as the sequence (Q14671 828-1176 C935E/R936W/Q939A) above, with E108C, W109R, A112Q, N144S, H145P, Q148G counted along it

Turning to “GGCUAGAACUAGUGGAUCCCCCGGCGCCCGGCGGCUCGAGCCCGGGUAAGCGUAAAUAGUCUGCAUGCCGCCGGGCGCCAUGCCUGCAGGUCGACUCUAGAAAACAUG”, the binding signal with PUM1 PUF domain R8-KWF is 4.32 log2 enrichment (interaction score); with PUM1 PUF domain R8-PYF it was 5.02 log2 enrichment (interaction score).

With “GGCUAGAACUAGUGGAUCCCCCGGCGCCCGGCGGCUCGAGCCCGGGUAAGUGUAAGUAGUCUGCAUGCCGCCGGGCGCCAUGCCUGCAGGUCGACUCUAGAAAACAUG”, in the test with PUM1 PUF domain R3-EWA, the binding signal is 4.37 log2 enrichment (interaction score).

Turning to “GGCUAGAACUAGUGGAUCCCCCGGCGCCCGGCGGCUCGAGCCCGGGUAAGUGUAAAUUGUCUGCAUGCCGCCGGGCGCCAUGCCUGCAGGUCGACUCUAGAAAACAUG”, the binding signal with PUM1 PUF domain R1-GFE was 0.52 log2 enrichment (interaction score).

With “GGCUAGAACUAGUGGAUCCCCCGGCGCCCGGCGGCUCGAGCCCGGGUAAGUGUUAAUAGUCUGCAUGCCGCCGGGCGCCAUGCCUGCAGGUCGACUCUAGAAAACAUG”, the binding signal with PUM1 PUF domain R5-VNR is 2.69 log2 enrichment (interaction score).

As to “GGCUAGAACUAGUGGAUCCCCCGGCGCCCGGCGGCUCGAGCCCGGGUAAGUGUGAAUAGUCUGCAUGCCGCCGGGCGCCAUGCCUGCAGGUCGACUCUAGAAAACAUG”, the binding signal with PUM1 PUF domain R5-PHS was 2.78 log2 enrichment (interaction score).

As for “GGCUAGAACUAGUGGAUCCCCCGGCGCCCGGCGGCUCGAGCCCGGGUAAGUGUACAUAGUCUGCAUGCCGCCGGGCGCCAUGCCUGCAGGUCGACUCUAGAAAACAUG”, in the test with PUM1 PUF domain R4-SPG, the binding signal is 2.11 log2 enrichment (interaction score).

As for “GGCUAGAACUAGUGGAUCCCCCGGCGCCCGGCGGCUCGAGCCCGGGUAAGUGUAAAUAGUCUGCAUGCCGCCGGGCGCCAUGCCUGCAGGUCGACUCUAGAAAACAUG”, the binding signal with PUM1 PUF domain R4-SPG was 4.58 log2 enrichment (interaction score); with PUM1 PUF domain R6-FRV it was 2.7 log2 enrichment (interaction score); with PUM1 PUF domain R3-EWA it was 4.04 log2 enrichment (interaction score); with PUM1 PUF domain R5-GQC, 3.41 log2 enrichment (interaction score).

On to “GGCUAGAACUAGUGGAUCCCCCGGCGCCCGGCGGCUCGAGCCCGGGUAAGUGUAUAUAGUCUGCAUGCCGCCGGGCGCCAUGCCUGCAGGUCGACUCUAGAAAACAUG”, for which, in the test with PUM1 PUF domain R4-SPG, the binding signal was 3.58 log2 enrichment (interaction score).

For “GGCUAGAACUAGUGGAUCCCCCGGCGCCCGGCGGCUCGAGCCCGGGUAAGUGUAAUUAGUCUGCAUGCCGCCGGGCGCCAUGCCUGCAGGUCGACUCUAGAAAACAUG”, the binding signal was 2.52 log2 enrichment (interaction score) with PUM1 PUF domain R3-RTM and 4.15 log2 enrichment (interaction score) with PUM1 PUF domain R3-EWA.

“GGCUAGAACUAGUGGAUCCCCCGGCGCCCGGCGGCUCGAGCCCGGGUAAGUGUAAAUGGUCUGCAUGCCGCCGGGCGCCAUGCCUGCAGGUCGACUCUAGAAAACAUG”: the binding signal with PUM1 PUF domain R1-GFE is 4.79 log2 enrichment (interaction score).
